The panel holds about 83,000 compounds, 20% with a hit somewhere; the sample as a whole holds those more often.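 Note: values are percent growth. 100 is the growth of untreated cells, values between 100 and 0 indicate rising inhibition; between -100 and 0 indicates cell death.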 Unmarked numbers belong to inactive results. The source made the active and inactive calls. How the source made its calls: active means growth percent below 10; inactive means the rest.
Legend:
Assay in all cases: NCI-60 one-dose screen, 48 h (100 = growth as untreated, 0 = no growth, -100 = all killed)
Details in all cases: 10 µM unless noted
SK-MEL-2 melanoma = test system: SK-MEL-2 melanoma
EKVX NSCLC = test system: EKVX NSCLC
SN12C renal = test system: SN12C renal
UO-31 renal = test system: UO-31 renal
TK-10 renal = test system: TK-10 renal
ACHN renal = test system: ACHN renal
CAKI-1 renal = test system: CAKI-1 renal
A498 renal = test system: A498 renal
CCRF-CEM leukemia = test system: CCRF-CEM leukemia
MOLT-4 leukemia = test system: MOLT-4 leukemia

Row | Compound | growth (SK-MEL-2 melanoma) | growth (EKVX NSCLC) | growth (SN12C renal) | growth (UO-31 renal) | growth (TK-10 renal) | growth (ACHN renal) | growth (CAKI-1 renal) | growth (A498 renal) | growth (CCRF-CEM leukemia) | growth (MOLT-4 leukemia)
1 | C#CCOc1ccc2nc(CCl)c(Cl)c(Nc3cccc(C(F)(F)F)c3)c2c1 | 84.4% | 91.1% | 68.6% | 51.8% | 89.8% | 52.1% | 77% | 104% | 20.9% | 29.5%
2 | O=C(Oc1ccc2c(c1)sc1nc(-c3ccccc3)[nH]c(=O)c12)C(F)(F)F | 26.6% | 58.8% | 32% | 26.1% | 61.7% | 29% | 19.3% | 23.6% | 21.9% | 13.5%
3 | COC(=O)/C=C1/SC(=Nc2ccc(F)cc2)N(CCc2c[nH]c3ccc(O)cc23)C1=O | -0.819% (active) | 55.9% | 42.5% | 46.4% | 84% | 33.8% | 52.1% | 49.8% | 3.69% (active) | 0.14% (active)
4 | Cc1ccc(Cc2cnc(NC(=O)/C=C/c3ccc(C)o3)s2)cc1 | 53.8% | 49.7% | 51.7% | 48.5% | 68% | 40.4% | 36% | 25.1% | 27.8% | 37.6%
5 | CCOC(=O)C1=C(c2ccccc2)N=C2N(c3ccccc3)N=C(C(C)=O)N2C1c1ccc(F)cc1 (stereo not given) | 112% | 97% | 94.3% | 84.3% | 104% | 96.7% | 91.8% | 70.4% | 95.9% | 101%
6 | Clc1ccc(-c2nc(C(Cl)Cl)nc3cc(-c4ccccc4)nn23)cc1 | 84.5% | -12.8% (active) | 65.1% | 47.3% | 36.8% | -52.8% (active) | -15.8% (active) | -15.8% (active) | 53.4% | 31.7%
7 | Nc1c(C(=O)Nc2cccc3ncccc23)sc2nc3c(cc12)CN(Cc1ccccc1)CC3 | 57.3% | 76.4% | 82.1% | 70.2% | 89.4% | 88.6% | 74.1% | 72.1% | 69.6% | 48.5%
8 | COc1ccc(C=Nc2c(C(=O)Nc3cccc(Cl)c3C)sc3nc(C)c(C(=O)/C=C/c4ccc(OC)cc4)cc23)cc1 | 42.2% | 43.2% | 21% | 35.9% | 36.5% | 36.1% | 24% | -4.79% (active) | 19.7% | 52.2%
9 | CC(=O)N1N=C(c2ccc(Nc3nc(Nc4ccc(F)cc4)nc(Nc4ccc(F)cc4)n3)cc2)CC1c1ccc(N(C)C)cc1 (stereo not given) | 40.3% | 47.5% | 100% | 34% | 72.9% | 58.7% | 59.3% | 63.5% | -2.06% (active) | 14.2%
10 | O=C(Nc1ccc(Nc2ccncc2)cc1)c1ccc(Nc2ccnc3ccc([N+](=O)[O-])cc23)cc1 | 111% | 107% | 113% | 95.7% | 140% | 100% | 105% | 130% | 63.9% | 40.7%
11 | Cc1c2ncccc2nc2[nH]c3ccc(OCCN(C)C)cc3c12 | 33.7% | 49.2% | 13.9% | 19.1% | 31% | 10.6% | 63.3% | 79.9% | 6.43% (active) | 9.61% (active)
12 | COc1cc(-c2ccc[nH]2)[nH]c1/C=C1\N=C(C)C(CC(=O)OCC(C)(C)C)=C1C | -60.4% (active) | -69.3% (active) | -75% (active) | -86.5% (active) | -89.9% (active) | -83.2% (active) | -78.8% (active) | -89.9% (active) | -16.5% (active) | -37% (active)
13 | CCN(CC)C(=O)C1=C(C)NC(=O)NC1c1ccc2c(c1)OCO2 (stereo not given) | 108% | 99% | 107% | 81.4% | 100% | 103% | 93.1% | 111% | 104% | 104%
14 | C=CCN=c1sc(-c2ccc3ccccc3c2)cn1NC(=O)c1cc2ccc1CCc1ccc(cc1)CC2 | 85.6% | 58.2% | 74.3% | 42.3% | 79.7% | 72.3% | 60.9% | 62.7% | 41.2% | 45.3%
15 | O=C(NN1C(=O)CSC1c1cccc([N+](=O)[O-])c1)c1ccc(NC(=O)c2ccccn2)cc1 (stereo not given) | 102% | 97.7% | 96.9% | 94.5% | 97% | 103% | 98.7% | 97.5% | 110% | 69.7%
16 | Cc1ccccc1N1CCN(C(=S)c2ccccc2)CC1 | 85% | 96.1% | 96.6% | 82.1% | 108% | 106% | 75.3% | 101% | 114% | 106%
17 | CCN1C2CCC1/C(=C\c1ccccc1)C(=O)/C2=C/c1ccccc1 | 54.9% | 71.4% | 55.4% | 61.1% | 84.6% | 57.7% | 81.8% | 66.1% | 28.1% | 31%
18 | CCOC(=O)c1[nH]cc2c1CCc1sc(Nc3ccccn3)nc1-2 | 84.8% | 58.4% | 91.8% | 70.2% | 116% | 76.6% | 82.3% | 62.2% | -2.37% (active) | 55.2%
19 | c1ccc(Cn2cc3c(c2-c2ccccc2)CCc2cnoc2-3)cc1 | 93.4% | 80.1% | 101% | 80.1% | 101% | 101% | 84.1% | 54% | 48.3% | 58.5%
20 | O=S(=O)(Nc1cc(F)cc(F)c1)c1ccc(-c2cnc(C3CC3)o2)cc1 | 39.9% | 52.5% | 46.9% | 50.1% | 63.1% | 43.5% | 32.7% | 1.5% (active) | 32.2% | 39.1%
21 | CCCCC#Cc1c(I)n(C2OC(CO[Si](C)(C)C(C)(C)C)C3OC(C)(C)OC32)c(=O)n(C(=O)c2ccccc2)c1=O (stereo not given) | 43% | 74.8% | 57.8% | -49.4% (active) | -11.4% (active) | 50.6% | 26.9% | 87.9% | -7.06% (active) | 1.98% (active)
22 | COc1ccc(C2CC(c3ccccc3)=NN2C(=O)c2cc(OC)c(OC)c(OC)c2)cc1O (stereo not given) | 76.5% | 46.7% | 37.5% | 30.3% | 63.2% | 37.5% | 52.9% | 17.3% | 17.9% | 18.9%
23 | Cc1cccc(-c2nc(C(C)C)sc2-c2ccnc(NCCCNS(=O)(=O)c3ccc(Cl)cc3)c2)c1 | 79% | 78.4% | 73% | 75.3% | 80.1% | 75.6% | 85% | 79% | 68.4% | 52.3%
24 | CCn1cc(C(=O)O)c(=O)c2cc(F)c(N3CCN(CC(=O)Nc4ccccc4)C(C)C3)c(F)c21 (stereo not given) | 122% | 104% | 103% | 76.5% | 108% | 97.8% | 87% | 73.4% | 96.7% | 107%
25 | CCOC(=O)CC[C@H](NC(=O)c1ccc(N(C)Cc2cnc3nc(N)nc(N)c3n2)c2ccccc12)C(=O)OCC | 51.9% | 75.2% | 35.6% | 20.9% | 43.8% | 25% | 24.1% | 35.1% | 10.5% | 24.8%
26 | Cc1[nH]c(C(=O)Nc2ccccc2OC2CCN(CCN3CCOCC3)CC2)c(Cl)c1Cl | 101% | 86% | 97.7% | 51.9% | 69.7% | 94.7% | 84% | 71.6% | 89.4% | 72.6%

Reference: PubChem BioAssay (NCI)
